ChEMBL document CHEMBL3988442, “University of Dundee, Small-Polar-MMV Screening Library” (2021)
For part of these data: Potency and affinity values are given separately.

Columns and labels:
[1] = biological target: T1, Methionyl-tRNA synthetase, putative (Leishmania donovani (strain BPK282A1)) (UniProt E9BF75); test: Leishmania donovani Methionine tRNA synthetase (LdMetRS):v7. Dose response assay; format: functional; design: conc 80 nM, time 150 minutes
T1 sequence (whole entry): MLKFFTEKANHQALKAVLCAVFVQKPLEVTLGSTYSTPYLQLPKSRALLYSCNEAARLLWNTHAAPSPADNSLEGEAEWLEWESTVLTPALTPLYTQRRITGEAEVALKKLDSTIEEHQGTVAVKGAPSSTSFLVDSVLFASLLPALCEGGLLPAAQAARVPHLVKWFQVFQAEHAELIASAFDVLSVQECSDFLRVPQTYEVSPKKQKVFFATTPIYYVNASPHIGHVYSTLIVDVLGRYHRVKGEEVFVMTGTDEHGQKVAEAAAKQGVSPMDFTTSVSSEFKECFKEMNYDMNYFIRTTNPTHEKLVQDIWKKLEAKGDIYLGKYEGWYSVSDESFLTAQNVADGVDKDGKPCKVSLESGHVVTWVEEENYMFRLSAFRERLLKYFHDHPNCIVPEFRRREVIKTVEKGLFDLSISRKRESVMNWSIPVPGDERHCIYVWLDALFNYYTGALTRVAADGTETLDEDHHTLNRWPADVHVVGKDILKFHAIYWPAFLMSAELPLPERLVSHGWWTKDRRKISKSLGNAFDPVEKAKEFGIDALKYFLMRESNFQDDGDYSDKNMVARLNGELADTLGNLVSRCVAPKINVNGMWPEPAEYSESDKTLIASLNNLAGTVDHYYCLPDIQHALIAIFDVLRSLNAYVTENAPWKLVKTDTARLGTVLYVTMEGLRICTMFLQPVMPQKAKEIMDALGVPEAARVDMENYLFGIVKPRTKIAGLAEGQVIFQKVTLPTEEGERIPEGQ

[2] = biological target: Protein translocase subunit SecA (Escherichia coli (strain K12)) (UniProt P10408); test: Assay to Identify E. coli SecA ATPase Inhibitors; format: functional; design: scale not given: direction of the effect not stated beside the values; settings: 30 µM
Protein translocase subunit SecA (Escherichia coli (strain K12)), sequence (P10408 whole entry): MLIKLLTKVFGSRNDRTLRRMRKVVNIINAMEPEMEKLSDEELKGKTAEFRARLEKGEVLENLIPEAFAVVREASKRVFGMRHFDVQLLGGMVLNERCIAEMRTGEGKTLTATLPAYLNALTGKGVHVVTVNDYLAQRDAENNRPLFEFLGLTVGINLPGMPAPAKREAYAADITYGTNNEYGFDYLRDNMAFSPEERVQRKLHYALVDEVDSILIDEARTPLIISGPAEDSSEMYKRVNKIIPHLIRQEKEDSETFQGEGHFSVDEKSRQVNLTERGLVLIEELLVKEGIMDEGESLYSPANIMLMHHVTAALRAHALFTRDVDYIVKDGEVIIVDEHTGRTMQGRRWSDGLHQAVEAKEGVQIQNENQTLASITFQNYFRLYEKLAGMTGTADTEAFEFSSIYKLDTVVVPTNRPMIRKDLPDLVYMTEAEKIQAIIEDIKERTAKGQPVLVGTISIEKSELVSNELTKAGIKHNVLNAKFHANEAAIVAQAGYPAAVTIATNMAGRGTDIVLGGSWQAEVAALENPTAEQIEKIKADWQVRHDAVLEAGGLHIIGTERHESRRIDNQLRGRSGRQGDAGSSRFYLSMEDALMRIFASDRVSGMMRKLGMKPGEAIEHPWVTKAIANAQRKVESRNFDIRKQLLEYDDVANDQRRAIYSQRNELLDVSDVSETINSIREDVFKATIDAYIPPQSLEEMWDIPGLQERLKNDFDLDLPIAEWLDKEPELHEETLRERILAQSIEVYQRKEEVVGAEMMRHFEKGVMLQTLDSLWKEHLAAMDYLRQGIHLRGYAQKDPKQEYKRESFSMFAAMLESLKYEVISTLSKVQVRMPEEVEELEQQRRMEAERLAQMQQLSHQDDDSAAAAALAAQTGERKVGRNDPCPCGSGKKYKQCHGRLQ

[3] = biological target: T2, Ubiquitin-activating enzyme e1, putative (Leishmania donovani (strain BPK282A1)) (UniProt E9BSI1); test: Leishmania donovani Ubiquitin Activating Enzyme (LdE1); format: functional; design: scale not given: direction of the effect not stated beside the values; settings: 30 µM
T2 sequence (whole entry): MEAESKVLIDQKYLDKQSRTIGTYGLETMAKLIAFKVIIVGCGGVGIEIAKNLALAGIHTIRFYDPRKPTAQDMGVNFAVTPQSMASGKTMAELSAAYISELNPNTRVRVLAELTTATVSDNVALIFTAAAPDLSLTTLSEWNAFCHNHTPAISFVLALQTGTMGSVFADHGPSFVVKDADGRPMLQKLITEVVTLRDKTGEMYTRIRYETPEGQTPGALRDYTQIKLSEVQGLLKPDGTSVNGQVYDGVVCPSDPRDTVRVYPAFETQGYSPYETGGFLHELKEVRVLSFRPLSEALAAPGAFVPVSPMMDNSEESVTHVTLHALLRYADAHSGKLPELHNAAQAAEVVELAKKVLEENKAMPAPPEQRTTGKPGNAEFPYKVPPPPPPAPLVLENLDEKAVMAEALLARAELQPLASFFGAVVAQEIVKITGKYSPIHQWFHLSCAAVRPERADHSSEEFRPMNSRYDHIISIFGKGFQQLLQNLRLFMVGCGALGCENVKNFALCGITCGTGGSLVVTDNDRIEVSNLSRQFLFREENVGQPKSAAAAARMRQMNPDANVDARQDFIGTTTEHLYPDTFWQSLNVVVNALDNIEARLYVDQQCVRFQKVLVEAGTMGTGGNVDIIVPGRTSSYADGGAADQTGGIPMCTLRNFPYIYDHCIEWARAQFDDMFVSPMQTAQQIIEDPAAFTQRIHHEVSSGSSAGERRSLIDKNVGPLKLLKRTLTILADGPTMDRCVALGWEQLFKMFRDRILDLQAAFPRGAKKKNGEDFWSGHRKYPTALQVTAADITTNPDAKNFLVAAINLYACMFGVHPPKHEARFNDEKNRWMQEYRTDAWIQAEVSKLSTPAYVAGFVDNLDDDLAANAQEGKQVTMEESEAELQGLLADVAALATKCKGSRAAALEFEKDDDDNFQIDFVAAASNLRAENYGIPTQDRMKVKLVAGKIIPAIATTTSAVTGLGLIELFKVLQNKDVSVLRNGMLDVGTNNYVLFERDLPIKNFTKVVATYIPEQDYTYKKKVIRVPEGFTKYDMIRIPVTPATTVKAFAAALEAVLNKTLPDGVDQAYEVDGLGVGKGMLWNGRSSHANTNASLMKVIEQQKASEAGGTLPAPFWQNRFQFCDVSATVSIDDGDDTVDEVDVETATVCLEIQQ

[4] = biological target: T3, Aspartate--tRNA(Asp/Asn) ligase (Mycobacterium tuberculosis (strain ATCC 25618 / H37Rv)) (UniProt P9WFW3); test: Assay for Asp RNA synthetase-1 from Mycobacterium tuberculosis; format: functional; design: scale not given: direction of the effect not stated beside the values; settings: 30 µM; note: in the data most compounds retested in dose-response had high values
T3 sequence (whole entry): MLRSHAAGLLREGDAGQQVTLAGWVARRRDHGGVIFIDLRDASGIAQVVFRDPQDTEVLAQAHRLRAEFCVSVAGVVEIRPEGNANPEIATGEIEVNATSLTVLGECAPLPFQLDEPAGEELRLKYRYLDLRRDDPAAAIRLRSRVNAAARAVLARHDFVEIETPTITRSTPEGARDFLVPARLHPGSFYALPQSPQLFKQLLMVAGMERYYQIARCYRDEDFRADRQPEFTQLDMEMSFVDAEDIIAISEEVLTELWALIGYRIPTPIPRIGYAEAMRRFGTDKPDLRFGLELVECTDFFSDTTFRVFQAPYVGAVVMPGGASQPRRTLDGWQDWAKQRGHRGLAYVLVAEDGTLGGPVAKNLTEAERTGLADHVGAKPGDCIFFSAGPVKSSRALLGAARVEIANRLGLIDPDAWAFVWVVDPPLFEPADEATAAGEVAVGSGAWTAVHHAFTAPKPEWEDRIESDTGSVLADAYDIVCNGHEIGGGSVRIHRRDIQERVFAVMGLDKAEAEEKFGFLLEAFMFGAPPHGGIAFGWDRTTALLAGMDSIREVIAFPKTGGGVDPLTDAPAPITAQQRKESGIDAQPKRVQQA

[5] = biological target: AMP-activated protein kinase, AMPK (Homo sapiens) (UniProt P54646+O43741+P54619+Q9UGJ0+Q9Y478+Q13131+Q9UGI9); test: AMP-dependent Kinase enzyme assay. An in vitro enzyme assay that detects ADP turnover that is directly proportional to AMPK activity. This uses naive AMPK that is activated during the assay with MK-8722; format: functional; design: scale not given: direction of the effect not stated beside the values; settings: 30 µM
[6] = biological target: Sialic acid-binding Ig-like lectin 9 (Homo sapiens) (UniProt Q9Y336); test: Hs-Siglec9 ALPHAscreen SOP 20170721; design: scale not given: direction of the effect not stated beside the values; settings: 10 µM
Sialic acid-binding Ig-like lectin 9 (Homo sapiens), sequence (Q9Y336 whole entry): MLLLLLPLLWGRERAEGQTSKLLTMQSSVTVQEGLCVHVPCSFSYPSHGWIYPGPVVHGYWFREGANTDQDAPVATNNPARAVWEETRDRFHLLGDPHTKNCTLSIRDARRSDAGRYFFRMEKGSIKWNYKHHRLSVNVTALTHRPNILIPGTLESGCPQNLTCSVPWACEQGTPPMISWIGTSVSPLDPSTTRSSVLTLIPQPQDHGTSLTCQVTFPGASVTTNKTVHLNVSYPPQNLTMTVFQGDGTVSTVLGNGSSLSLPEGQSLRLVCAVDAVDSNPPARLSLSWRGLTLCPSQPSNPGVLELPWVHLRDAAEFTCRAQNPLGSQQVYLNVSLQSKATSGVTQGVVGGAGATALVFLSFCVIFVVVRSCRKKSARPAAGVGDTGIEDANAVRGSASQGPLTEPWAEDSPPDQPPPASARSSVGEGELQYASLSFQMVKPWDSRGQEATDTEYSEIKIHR

Trypanosoma cruzi = test: Trypanosoma cruzi phosphomannomutase and mannose-1-phosphate guanylyltransferase assay; format: functional; design: scale not given: direction of the effect not stated beside the values; settings: 10 µM
[7] = biological target: T4, Arginase-2, mitochondrial (Homo sapiens) (UniProt P78540); test: in vitro enzyme assay to detect the production of urea directly proportional to the activity of Arginase II; format: functional; design: scale not given: in the data most compounds retested in dose-response had high values; settings: 33.3 µM
T4 sequence (whole entry): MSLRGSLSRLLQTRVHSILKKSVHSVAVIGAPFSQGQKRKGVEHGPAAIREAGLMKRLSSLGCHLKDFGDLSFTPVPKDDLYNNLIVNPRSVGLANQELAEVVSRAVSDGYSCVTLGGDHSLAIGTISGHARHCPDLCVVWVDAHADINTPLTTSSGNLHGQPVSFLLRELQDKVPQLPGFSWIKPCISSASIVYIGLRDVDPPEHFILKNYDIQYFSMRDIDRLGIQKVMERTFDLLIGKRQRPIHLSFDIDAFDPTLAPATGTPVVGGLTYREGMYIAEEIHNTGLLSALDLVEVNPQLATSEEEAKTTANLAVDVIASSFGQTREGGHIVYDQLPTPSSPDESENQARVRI

[8] = biological target: T5, Proteasome subunit beta (Trypanosoma cruzi) (UniProt O96673); test: Trypanosoma cruzi proteasome chymotrypsin-like activity (TcProtChymo) assay.; format: functional; design: scale not given: in the data most compounds retested in dose-response had high values; settings: 9.37 µM
T5 sequence (whole entry): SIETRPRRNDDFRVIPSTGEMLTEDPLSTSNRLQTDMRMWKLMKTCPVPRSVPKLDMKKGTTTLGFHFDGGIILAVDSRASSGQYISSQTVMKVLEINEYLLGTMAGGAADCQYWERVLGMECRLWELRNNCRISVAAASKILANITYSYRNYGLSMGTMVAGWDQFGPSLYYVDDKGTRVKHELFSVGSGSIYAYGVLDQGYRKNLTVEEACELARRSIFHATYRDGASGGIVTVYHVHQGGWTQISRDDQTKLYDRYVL

Homo sapiens = species: Homo sapiens; test: To identify inhibition of the IFN signalling (Jak-Stat) pathway via expression of an eGFP reporter gene under the control of an IFN-stimulated response element (ISRE) containing MxA promoter.; format: functional; design: scale not given: direction of the effect not stated beside the values; settings: 30 µM
[9] = biological target: Shiga toxin 2 (Escherichia coli O157:H7) (UniProt P09385+P09386); test: E. coli 0.157:H7 Shiga Toxin SOP - stx2 screening assay; format: functional; design: scale not given: direction of the effect not stated beside the values; settings: 30 µM
[10] = biological target: T6, Tyrosyl-tRNA synthetase, putative (Trypanosoma cruzi (strain CL Brener)) (UniProt Q4DSP6); test: Trypanosoma cruzi tyrosyl tRNA synthetase (TcYRS) _High Tyrosine SOP; format: functional; design: scale not given: in the data most compounds retested in dose-response had high values; settings: 30 µM
T6 sequence (whole entry): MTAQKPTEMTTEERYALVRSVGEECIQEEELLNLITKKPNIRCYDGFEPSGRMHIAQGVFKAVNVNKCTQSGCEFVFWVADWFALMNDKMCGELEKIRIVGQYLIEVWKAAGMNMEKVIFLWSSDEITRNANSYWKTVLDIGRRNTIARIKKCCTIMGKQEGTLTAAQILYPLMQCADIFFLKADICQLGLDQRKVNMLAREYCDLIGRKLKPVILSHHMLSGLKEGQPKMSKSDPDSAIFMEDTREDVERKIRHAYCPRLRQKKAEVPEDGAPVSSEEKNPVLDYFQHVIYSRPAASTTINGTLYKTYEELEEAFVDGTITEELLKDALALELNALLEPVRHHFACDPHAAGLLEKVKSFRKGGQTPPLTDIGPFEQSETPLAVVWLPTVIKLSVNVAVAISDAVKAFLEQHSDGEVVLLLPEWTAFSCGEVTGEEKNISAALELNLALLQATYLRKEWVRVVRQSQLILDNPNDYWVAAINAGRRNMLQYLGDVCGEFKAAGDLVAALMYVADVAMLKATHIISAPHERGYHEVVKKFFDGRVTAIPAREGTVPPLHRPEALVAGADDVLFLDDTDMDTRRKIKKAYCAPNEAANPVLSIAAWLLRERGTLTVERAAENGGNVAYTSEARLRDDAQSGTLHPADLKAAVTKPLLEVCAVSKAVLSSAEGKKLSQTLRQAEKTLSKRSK

[11] = biological target: T6, Tyrosyl-tRNA synthetase, putative (Trypanosoma cruzi (strain CL Brener)); test: Trypanosoma cruzi tyrosyl tRNA synthetase (TcYRS) SOP; format: functional; design: scale not given: direction of the effect not stated beside the values; settings: 30 µM
[12] = biological target: Chromo domain-containing protein 1 (Saccharomyces cerevisiae (strain ATCC 204508 / S288c) (Baker's yeast)) (UniProt P32657); test: ScCHD-1 Enzyme Inhibition Assay; format: functional; design: scale not given: in the data most compounds retested in dose-response had high values; settings: 30 µM
Chromo domain-containing protein 1 (Saccharomyces cerevisiae (strain ATCC 204508 / S288c) (Baker's yeast)), sequence (P32657 whole entry, the tested form may be a part): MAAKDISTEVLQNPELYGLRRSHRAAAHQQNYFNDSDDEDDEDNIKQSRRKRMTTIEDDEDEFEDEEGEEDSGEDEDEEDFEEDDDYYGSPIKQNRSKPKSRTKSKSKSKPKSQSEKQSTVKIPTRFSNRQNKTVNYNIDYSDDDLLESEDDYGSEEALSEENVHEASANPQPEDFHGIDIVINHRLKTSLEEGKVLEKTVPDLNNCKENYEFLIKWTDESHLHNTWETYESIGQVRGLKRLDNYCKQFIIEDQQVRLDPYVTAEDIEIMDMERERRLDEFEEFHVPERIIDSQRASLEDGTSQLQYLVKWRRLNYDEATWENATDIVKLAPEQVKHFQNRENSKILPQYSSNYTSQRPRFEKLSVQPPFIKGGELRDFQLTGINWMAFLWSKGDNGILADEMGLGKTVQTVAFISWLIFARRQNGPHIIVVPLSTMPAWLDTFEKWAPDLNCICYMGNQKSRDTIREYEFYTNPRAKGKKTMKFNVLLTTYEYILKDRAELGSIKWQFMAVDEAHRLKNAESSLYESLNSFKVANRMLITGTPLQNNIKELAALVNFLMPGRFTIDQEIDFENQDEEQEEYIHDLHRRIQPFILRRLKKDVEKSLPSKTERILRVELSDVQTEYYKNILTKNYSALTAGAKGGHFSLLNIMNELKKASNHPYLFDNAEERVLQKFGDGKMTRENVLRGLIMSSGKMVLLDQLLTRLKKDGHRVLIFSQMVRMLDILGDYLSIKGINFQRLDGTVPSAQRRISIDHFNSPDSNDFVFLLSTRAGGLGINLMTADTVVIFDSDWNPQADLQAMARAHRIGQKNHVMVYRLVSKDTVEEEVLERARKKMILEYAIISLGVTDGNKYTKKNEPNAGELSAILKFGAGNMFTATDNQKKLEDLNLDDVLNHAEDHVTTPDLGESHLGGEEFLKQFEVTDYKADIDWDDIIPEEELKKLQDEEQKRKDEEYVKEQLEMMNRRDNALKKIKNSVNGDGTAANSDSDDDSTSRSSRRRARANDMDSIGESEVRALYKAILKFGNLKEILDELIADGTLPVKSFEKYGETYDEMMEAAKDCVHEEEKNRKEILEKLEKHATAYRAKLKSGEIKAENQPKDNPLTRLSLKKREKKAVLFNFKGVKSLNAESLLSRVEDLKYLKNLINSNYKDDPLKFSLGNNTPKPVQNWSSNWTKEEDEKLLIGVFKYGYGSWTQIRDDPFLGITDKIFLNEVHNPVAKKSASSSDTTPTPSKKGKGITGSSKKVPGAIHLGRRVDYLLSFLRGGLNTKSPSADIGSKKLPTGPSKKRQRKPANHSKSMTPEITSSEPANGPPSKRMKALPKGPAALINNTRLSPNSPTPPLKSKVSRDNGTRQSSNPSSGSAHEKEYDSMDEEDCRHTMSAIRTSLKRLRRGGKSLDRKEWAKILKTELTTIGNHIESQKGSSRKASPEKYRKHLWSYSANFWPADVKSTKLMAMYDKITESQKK

COC(=O)Nc1cc(Cl)cc(Cl)c1
PXC50 ([1]; MAX_EFFECT 8.423326134): < 3
PXC50 ([1]; MAX_EFFECT 23.76425856): < 3

Oc1cc(Cl)cc(Cl)c1
PXC50 ([1]; MAX_EFFECT 13.49809886): < 3
PXC50 ([1]; MAX_EFFECT 17.06263499): < 3

O=C(CC1CC1)N[C@@H]1CN(Cc2ccncc2)C[C@@H]2CCCO[C@@H]21
Percent Effect [2]: 0.104%
Percent Effect [3]: 5.33%
Percent Effect [4]: -1.92%
Percent Effect [5]: -0.724%
Percent Effect [6]: -5.17%
Percent Effect (Trypanosoma cruzi): 2.12%
Percent Effect [7]: -47.1%
Percent Effect [8]: 8.38%
Percent Effect (Homo sapiens): -8.9%
Percent Effect [9]: -6.38%
Percent Effect [10]: 5.21%
Percent Effect [11]: 7.5%
Percent Effect [12]: -4.5%

NC1CC1c1ccc(Cl)cc1Cl (stereo unspecified)
PXC50 ([1]; MAX_EFFECT 19.58174905): < 3
PXC50 ([1]; MAX_EFFECT 31.74946004): < 3

Cc1cc(C(F)(F)F)nc(N2CCN3CCCC3C2)n1 (stereo unspecified)
PXC50 ([1]; MAX_EFFECT 10.18276762): < 4
PXC50 ([1]; MAX_EFFECT 10.96605744): < 4
